Measurements from PubChem BioAssay.
Measured potencies and affinities stand elsewhere. The source made the active and inactive calls. Unless noted, the rule behind the calls is not given here.

Biological target: Calcium-dependent protein kinase 1 (Plasmodium falciparum (isolate 3D7)) (UniProt P62344)
Experiment: PfCDPK1 kinase inhibitors, biochemical, TCAMS library (AID 1159585; cut-off not given, nearly all actives have IC50 up to about 0.98 µM;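 note: inhibitors leave more ATP so luminescence rises with inhibition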)
Conditions: recombinant PfCDPK1, Kinase-Glo ATP depletion luminescence

Chain of Calcium-dependent protein kinase 1 (Plasmodium falciparum (isolate 3D7)) (P62344 whole entry, looked up): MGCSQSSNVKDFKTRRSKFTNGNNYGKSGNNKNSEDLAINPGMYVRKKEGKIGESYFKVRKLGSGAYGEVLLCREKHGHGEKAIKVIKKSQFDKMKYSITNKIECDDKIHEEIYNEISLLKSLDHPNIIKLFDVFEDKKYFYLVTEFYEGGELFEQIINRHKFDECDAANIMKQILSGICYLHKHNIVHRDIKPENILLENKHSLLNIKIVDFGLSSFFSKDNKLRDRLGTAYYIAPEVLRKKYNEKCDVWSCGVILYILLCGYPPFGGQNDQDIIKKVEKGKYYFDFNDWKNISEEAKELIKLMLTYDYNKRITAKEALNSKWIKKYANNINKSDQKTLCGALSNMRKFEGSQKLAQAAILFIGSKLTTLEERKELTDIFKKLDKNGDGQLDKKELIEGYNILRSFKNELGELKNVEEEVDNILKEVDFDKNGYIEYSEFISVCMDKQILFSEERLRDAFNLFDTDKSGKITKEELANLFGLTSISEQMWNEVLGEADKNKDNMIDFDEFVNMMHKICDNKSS

outcome, inactive:
COc1ccc(Cc2c(C)nc3nc(N)nc(N)c3c2C)cc1
Cc1cccc2[nH]c(-c3ccc(-c4ccc(NC(=O)C(C)CN(C)C)cc4)cc3)nc12 (stereo not given)
COc1ccc(CNC2CCN(C)CC2)cc1-c1ccc(S(=O)(=O)NCCc2ccccn2)cc1
CCCNc1ccc(-c2cc(C(N)=O)c3[nH]cc(C4CCN(S(=O)(=O)CC)CC4)c3c2)cn1
COc1cc(-c2ccccc2)ccc1C(=O)Nc1ccc2c(c1)N(C)CCC2
O=C(Nc1ccc2nccc(N3CCN4CCC[C@H]4C3)c2c1)c1ccc(Cl)c(Cl)c1
O=C(/C=C/c1ccc(Cl)c(Cl)c1)NCCCCCCN1CCN(C(=O)Nc2cccc(Cl)c2)CC1
Fc1cccc(COc2ccc(Nc3ncnc4ccc(-c5nnc(C(F)(F)F)o5)cc34)cc2Cl)c1
CC(C)c1sc(N2CCN(C)CC2)nc1C(=O)Nc1cccc2c1CCCC2
COc1ccc2c(NN=Cc3ccc(F)cc3)cc(C)nc2c1
COc1ccc(C=NNc2cc(C)nc3ccccc23)cc1OC
O=S(=O)(c1ccc(Oc2ccccc2)cc1)N(CCC(O)(C(F)(F)F)C(F)(F)F)Cc1cccc(O)c1
COc1cc(CNCCCCCCNCc2cc(OC)c(OC)c3ccccc23)c2ccccc2c1OC
CC(C)(C)c1ccc(OCCCON2C(N)=NC(N)=NC2(C)C)cc1
Cc1cc(C(F)(F)F)n2nc(C3CCN(Cc4cc(C)c(O)c(C)c4)C3)cc2n1 (stereo not given)
COc1cc2nc(N(C)CC3COc4ccccc4O3)nc(N)c2cc1OC (stereo not given)
OCC1CCN(Cc2cccc(-c3ccc(-c4nc5ccc(C(F)(F)F)cc5[nH]4)s3)c2)CC1
CCN(CC)CCn1c2ccccc2c2ccc(C(=O)Nc3ccc4sc(C)nc4c3)cc21
O=C(Nc1ccnc(N2C[C@H]3C[C@@H]2CN3Cc2cccc(O)c2)c1)c1ccc(F)cc1
COc1cc2nc(N3CCC(CNC(=O)c4ccc(-c5ccc(-c6noc(C)n6)cc5C)cc4)CC3)nc(N)c2cc1OC
Cc1cc(C(F)(F)F)nn1-c1ccc(NC(=O)c2ccco2)cc1
Cc1nc(-c2ccncc2)sc1C(=O)Nc1ccc(Cl)cc1C(=O)Nc1ccc(Cl)cc1
CS(=O)(=O)c1ccc(CNCc2cccc(-c3ccc(-c4nc5ccc(C(F)(F)F)cc5[nH]4)cc3)c2)cc1
Cn1cc(C2CCN(CCCCCNC(=O)/C=C/c3ccc(Cl)c(Cl)c3)CC2)c2cc(O)ccc21
CC1CN(Cc2ccccc2)CCN1c1ccc(NC(=O)c2cccs2)cc1 (stereo not given)

Biological target: Plasmodium falciparum protein kinase 6 (PK6, PF3D7_1337100) (UniProt Q8IDW1)
Sequence (Q8IDW1 1-305): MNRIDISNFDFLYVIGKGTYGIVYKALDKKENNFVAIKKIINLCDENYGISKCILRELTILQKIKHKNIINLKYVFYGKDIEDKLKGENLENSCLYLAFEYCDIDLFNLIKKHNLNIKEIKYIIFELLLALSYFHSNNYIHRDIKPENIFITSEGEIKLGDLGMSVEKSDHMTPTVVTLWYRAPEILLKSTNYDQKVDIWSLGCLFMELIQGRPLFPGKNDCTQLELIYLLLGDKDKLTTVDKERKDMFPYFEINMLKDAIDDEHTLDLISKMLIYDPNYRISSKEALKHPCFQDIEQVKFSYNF
Experiment: PfPK6 kinase inhibitors, biochemical, TCAMS library (AID 1159586)
Conditions: recombinant PfPK6, Kinase-Glo ATP depletion luminescence

outcome, inactive:
Cc1ccccc1C1CCN(C2CCC(NC(=O)c3cc4cc(C(C)C)ccc4[nH]3)CC2)CC1 (stereo not given)
CCN(CC)CCCC(C)Nc1cc(C=Cc2ccccc2Cl)nc2cc(Cl)ccc12 (stereo not given)
N/C(=N\c1ncccn1)Nc1cccc(Cc2ccccc2)n1
Cc1cc([N+](=O)[O-])ccc1N1CCN(CCCCNC(=O)c2ccc(NC(=O)c3ccc(Cl)cc3)cc2)CC1
Cc1ccc(OCC2CCN(c3ncc(C(=O)NCCCN4CCCC4=O)cc3Cl)CC2)cc1
NC1CCN(Cc2cccc(-c3ccc(-c4nc5ccccc5[nH]4)cc3)c2)C1 (stereo not given)
O=C(/C=C/c1ccccc1Cl)NC1CCC(CN2CCC(c3c[nH]c4ccncc34)CC2)CC1 (stereo not given)
COC(=O)c1cccc(CNCc2ccc(-c3cccc(-c4nc5c(C)cccc5[nH]4)c3)cc2)c1
Cc1cccc2[nH]c(-c3cccc(-c4cccc(NC(=O)CNC(=O)c5ccc(O)cc5)c4)c3)nc12
CC(=O)NCCNc1nccc(N2CCc3ncnc(Nc4ccc(OCc5cccc(F)c5)c(Cl)c4)c3C2)n1
COc1ccc(-c2cccc(NC(=O)c3cccc(Cl)c3)c2)cc1CN(C)CCN(C)C
O=C(NCC1Cc2cc(Oc3ccccc3)ccc2O1)c1ccc([N+](=O)[O-])o1 (stereo not given)
CCCCn1c(SC(C)C)nc2c(c1=O)C1(CCCCC1)Cc1ccccc1-2
CC(=O)Nc1ccc(S(=O)(=O)N2CCN(c3nc(NC4CCCC4)c4ccccc4n3)CC2)cc1
Cc1ccc(O)cc1Nc1ccnc2ccc(-c3csc(CNCCN4CCOCC4)n3)cc12
COc1ccc(Cc2c(C)nc3nc(N)nc(N)c3c2C)cc1
Cc1cccc2[nH]c(-c3ccc(-c4ccc(NC(=O)C(C)CN(C)C)cc4)cc3)nc12 (stereo not given)
COc1ccc(CNC2CCN(C)CC2)cc1-c1ccc(S(=O)(=O)NCCc2ccccn2)cc1
CCCNc1ccc(-c2cc(C(N)=O)c3[nH]cc(C4CCN(S(=O)(=O)CC)CC4)c3c2)cn1
COc1cc(-c2ccccc2)ccc1C(=O)Nc1ccc2c(c1)N(C)CCC2
O=C(Nc1ccc2nccc(N3CCN4CCC[C@H]4C3)c2c1)c1ccc(Cl)c(Cl)c1
O=C(/C=C/c1ccc(Cl)c(Cl)c1)NCCCCCCN1CCN(C(=O)Nc2cccc(Cl)c2)CC1
Fc1cccc(COc2ccc(Nc3ncnc4ccc(-c5nnc(C(F)(F)F)o5)cc34)cc2Cl)c1
CC(C)c1sc(N2CCN(C)CC2)nc1C(=O)Nc1cccc2c1CCCC2
COc1ccc2c(NN=Cc3ccc(F)cc3)cc(C)nc2c1
COc1ccc(C=NNc2cc(C)nc3ccccc23)cc1OC
O=S(=O)(c1ccc(Oc2ccccc2)cc1)N(CCC(O)(C(F)(F)F)C(F)(F)F)Cc1cccc(O)c1
COc1cc(CNCCCCCCNCc2cc(OC)c(OC)c3ccccc23)c2ccccc2c1OC
CC(C)(C)c1ccc(OCCCON2C(N)=NC(N)=NC2(C)C)cc1
Cc1cc(C(F)(F)F)n2nc(C3CCN(Cc4cc(C)c(O)c(C)c4)C3)cc2n1 (stereo not given)
COc1cc2nc(N(C)CC3COc4ccccc4O3)nc(N)c2cc1OC (stereo not given)
OCC1CCN(Cc2cccc(-c3ccc(-c4nc5ccc(C(F)(F)F)cc5[nH]4)s3)c2)CC1
CCN(CC)CCn1c2ccccc2c2ccc(C(=O)Nc3ccc4sc(C)nc4c3)cc21
O=C(Nc1ccnc(N2C[C@H]3C[C@@H]2CN3Cc2cccc(O)c2)c1)c1ccc(F)cc1
COc1cc2nc(N3CCC(CNC(=O)c4ccc(-c5ccc(-c6noc(C)n6)cc5C)cc4)CC3)nc(N)c2cc1OC
Cc1cc(C(F)(F)F)nn1-c1ccc(NC(=O)c2ccco2)cc1
Cc1nc(-c2ccncc2)sc1C(=O)Nc1ccc(Cl)cc1C(=O)Nc1ccc(Cl)cc1
CS(=O)(=O)c1ccc(CNCc2cccc(-c3ccc(-c4nc5ccc(C(F)(F)F)cc5[nH]4)cc3)c2)cc1
Cn1cc(C2CCN(CCCCCNC(=O)/C=C/c3ccc(Cl)c(Cl)c3)CC2)c2cc(O)ccc21
CC1CN(Cc2ccccc2)CCN1c1ccc(NC(=O)c2cccs2)cc1 (stereo not given)
